# Bioassay records deposited in PubChem BioAssay by several laboratories.
# A selection: hits, their analogues and other compounds. The true share with any hit is near 2.5%.
# ANO1 block – inhibitors of mouse TMEM16A calcium-activated chloride channel; AID 588511; normalized B-score (activity score, 25-100; higher = stronger inhibition) at 10 µM; Q8BHY3; HEK293 TMEM16A/YFP iodide influx fluorescence, ionomycin; 310,000 tested, 1.2% active;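 active = ratio plate-corrected score three or more library SD toward inhibition, starting fluorescence score within five deviations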;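 note: score derived from kinetic fluorescence span divided by baseline fluorescence per well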
# CHT allo act – allosteric activators of human choline transporter CHT. Q9GZV3. 310,000 tested, 0.49% active. B-score at 10 µM. CHT-expressing cells, membrane potential dye, choline EC20; active compounds read high; LV-AA mutant CHT in HEK293 cells;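 active = initial fluorescence not abnormally high and integrated response B-score, plate-corrected, over 3 SD above library mean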
# CHT block – inhibits the human high affinity choline transporter; CHT-expressing cells, membrane potential dye, choline response; active compounds read low; B-score at 10 µM; 310,000 tested, 0.86% active; AID 488975;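 active = B-score over 3 SD under the library average, and starting fluorescence ratio not unusually high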;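 note: choline stimulus applied at its EC90 after an EC20 pre-addition; B-score computed on integrated fluorescence ratio after choline addition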
# PKA-R1A act – activators of PKA-R1A complex | P00514+P68181 | activation, % at 11.4 µM | PKA-R1A dissociation, Cy5-IP20 fluorescence polarization; scaled: DMSO 0%, 113 µM cGMP 100% | AID 504707 | 340,000 tested, 0.083% active;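 active = percent activation above the mean of all tested compounds plus 3 SD, cut at about 19% in these data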;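 note: higher means more PKAc released from R1A so a rise in polarization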
# PKA-R2B act – PKA-R2B complex activation. activation, % at 11.4 µM. AID 504700. 340,000 tested, 0.079% active. P22694+P31323. PKA-R2B holoenzyme dissociation, Cy5-IP20 fluorescence polarization; R2B truncated from residue 108, S112A mutant; 0% DMSO only, 100% 113 µM cGMP;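 active = activation above a cutoff set at the mean over all compounds plus 3 SD, cut at about 18% in these data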;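 note: higher means more holoenzyme dissociation and a rise in polarization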
# ANO1 activ – activators or potentiators of mouse TMEM16A chloride channel; AID 623877; Q8BHY3; B-score at 10 µM; 340,000 tested, 0.3% active; HEK293 TMEM16A/YFP-H148Q/I152L, iodide quench fluorescence; active compounds read low;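 active = fluorescence-ratio B-score plate-corrected deviation score at least 3 library SD below zero, with starting fluorescence score within 5 deviations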;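 note: channel opened by trigger with iodide after compound preincubation; score built on the fluorescence ratio of max minus min over baseline; more negative score means more quench and so TMEM16A activation or potentiation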
# CHT block conf – confirmation of human choline transporter CHT inhibitors. shares compounds with CHT block. CHT-expressing cells, choline membrane potential dye; LV-to-AA substituted CHT, HEK293 cells. CHT activity remaining % of control (active compounds read low), % at 10 µM. 2,400 tested, 70% active;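 active = choline transporter activity left, mean of duplicates at 10 µM, below buffer-only control mean minus 3 SD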;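 note: depolarization triggered by choline at its EC90 following an EC20 pre-addition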
# HEK293 MPD ctr – CHT inhibitor counter-screen hit in parental HEK293 cells; shares compounds with CHT block; membrane potential dye, choline response; active = decrease or increase beyond buffer ±3SD; membrane potential ratio readout (active if shifted either direction beyond buffer ±3SD; no single direction) at 10 µM; 2,400 tested, 4% active;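 note: parental cells lack the transporter so any hit is non-specific; ratio is peak minus trough fluorescence over baseline after EC90 choline challenge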
# CHT act confirm – human CHT activation, confirmatory screen. shares compounds with CHT allo act. CHT-expressing cells, membrane potential dye fluorescence (FDSS); % of choline EC20–EC90 response window; HEK293 expressing CHT LV-AA mutant; choline added at its EC20. activation, % at 10 µM. 2,500 tested, 91% active. AID 504833;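 active = primary screen active, with duplicate mean activation above negative control mean plus 3 SD, cut at about 11% in these data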
# HEK293 MP dye – CHT activator counter-screen hit in parental HEK293 cells; shares compounds with CHT allo act; membrane potential dye fluorescence (FDSS); measured after EC20 choline addition; ratio readout change at 10 µM, hits read low; 2,500 tested, 62% active; AID 623908;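 active = duplicate-averaged ratio beyond 3 SD from buffer wells, up or down, though filed actives are nearly all decreases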
# TMEM16A reconf – reconfirmed blocker of mouse TMEM16A calcium-activated chloride channel; 2,300 tested, 39% active; shares compounds with ANO1 block; inhibition, % at 10 µM; HEK293 TMEM16A/YFP-H148Q, iodide quench fluorescence; ionomycin added to raise cell calcium;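 active = mean duplicate percent inhibition, scaled so buffer wells are 0 and the reference blocker 100, over three buffer SD above buffer mean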
# HEK293 Ca mobil – counter-screen for TMEM16A inhibitors: effect on calcium mobilization; shares compounds with ANO1 block; TMEM16A/YFP HEK293, Fluo4 calcium mobilization; calcium response (% of ionomycin), % at 10 µM; 2,300 tested, 2% active; AID 652231;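 active = duplicate-averaged calcium signal over 20% of the ionomycin maximum, relative to buffer baseline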;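 note: each well's signal is peak minus trough fluorescence divided by its pre-addition baseline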
# YFP-HEK293 quench – acts in parental YFP-HEK293 cells lacking TMEM16A, counter-screen; iodide YFP quench, ionomycin; 2,300 tested, under 10 active; YFP ratio F(max-min)/F0 at 10 µM; shares compounds with ANO1 block;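 active = yellow fluorescent protein signal ratio exceeding the buffer control mean by over 5 SD of those controls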;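 note: ratio is mean of duplicate wells from kinetic YFP trace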
# ClC-1 rat inh – rat ClC-1 inhibition, TMEM16A specificity screen | CHO ClC-1-YFP, iodide influx fluorescence quench; iodide control reads 0, buffer control 100 | ratio percent, % at 10 µM | AID 652236 | shares compounds with ANO1 block | 2,300 tested, under 10 active;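 active = duplicate-mean ratio percent above the mean of iodide-only control wells, which defines zero, plus 5 of their SD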;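 note: higher percent means stronger block of ClC-1 iodide influx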
# Target sequence (P35524 whole entry, looked up): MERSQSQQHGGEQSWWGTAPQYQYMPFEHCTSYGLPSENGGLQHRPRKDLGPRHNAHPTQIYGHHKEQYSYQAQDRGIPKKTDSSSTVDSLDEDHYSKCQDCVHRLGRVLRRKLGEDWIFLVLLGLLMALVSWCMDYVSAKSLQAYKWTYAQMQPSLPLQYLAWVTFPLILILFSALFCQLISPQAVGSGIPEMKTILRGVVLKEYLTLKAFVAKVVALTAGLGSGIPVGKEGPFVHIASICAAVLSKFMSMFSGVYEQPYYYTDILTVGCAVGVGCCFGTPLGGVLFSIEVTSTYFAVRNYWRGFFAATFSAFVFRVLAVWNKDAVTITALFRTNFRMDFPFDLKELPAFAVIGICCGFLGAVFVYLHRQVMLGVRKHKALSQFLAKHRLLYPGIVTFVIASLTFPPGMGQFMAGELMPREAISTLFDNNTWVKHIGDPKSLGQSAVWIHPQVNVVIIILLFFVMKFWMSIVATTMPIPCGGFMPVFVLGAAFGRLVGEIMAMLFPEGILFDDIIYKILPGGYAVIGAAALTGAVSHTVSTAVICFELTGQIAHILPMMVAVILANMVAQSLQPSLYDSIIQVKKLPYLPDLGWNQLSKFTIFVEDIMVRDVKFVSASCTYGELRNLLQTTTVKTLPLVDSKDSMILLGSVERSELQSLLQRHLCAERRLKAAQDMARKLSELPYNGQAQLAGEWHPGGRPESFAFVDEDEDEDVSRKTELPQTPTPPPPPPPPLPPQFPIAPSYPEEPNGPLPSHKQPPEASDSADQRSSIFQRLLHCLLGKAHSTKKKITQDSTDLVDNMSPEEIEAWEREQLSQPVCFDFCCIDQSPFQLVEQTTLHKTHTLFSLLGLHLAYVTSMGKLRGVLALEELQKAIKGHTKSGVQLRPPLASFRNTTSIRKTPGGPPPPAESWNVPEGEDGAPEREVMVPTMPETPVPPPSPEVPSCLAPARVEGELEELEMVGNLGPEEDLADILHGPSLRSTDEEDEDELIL
# A number is an active result; i = inactive; nt = no result given.
SMILES,ANO1 block,CHT allo act,CHT block,PKA-R1A act,PKA-R2B act,ANO1 activ,CHT block conf,HEK293 MPD ctr,TMEM16A reconf,HEK293 Ca mobil,YFP-HEK293 quench,ClC-1 rat inh,others
O=C1C2C(C(=O)N1/N=C/c1cc(Br)cc([N+](=O)[O-])c1O)C1C=CC2C12CC2 (configuration not stated),i,i,-7.57,i,i,i,43.4%,i,19.0%,i,i,i,
O=C(Nc1ccccc1Cl)c1ccccc1Cl,i,i,i,i,i,i,nt,nt,nt,nt,nt,nt,
COc1ccc(C2CC(=O)Oc3c(C(CCN4CCCC(C)C4)c4ccc(N(C)C)cc4)c(OC)cc(OC)c32)cc1 (configuration not stated),i,i,i,i,i,i,nt,nt,nt,nt,nt,nt,
CCC(CO)Oc1cc(NCc2ccc(C(C)(C)C)cc2)c2ncn(C(C)C)c2c1 (configuration not stated),nt,nt,nt,i,i,i,nt,nt,nt,nt,nt,nt,
O=C(Cn1c(=O)n(CCCCC(=O)NC2CCCC2)c(=O)c2ccccc21)NCCC1=CCCCC1,100,i,-6.95,i,i,i,i,i,i,i,i,i,
O=C(c1cn2ccccc2n1)N1CCCC(Nc2ccc(F)c(F)c2)C1 (configuration not stated),i,i,i,i,i,i,nt,nt,nt,nt,nt,nt,
CC(C)(C)c1ccc(C(=O)Nc2ccc(Oc3cccnc3)nc2)cc1,100,i,-5.24,nt,nt,i,i,i,31.0%,i,i,i,
Cc1ccc(S(=O)(=O)N/N=C/c2cc(Br)ccc2O)cc1,100,i,-5.59,i,i,i,67.4%,i,19.5%,i,i,i,
Fc1ccc(Nc2nnc(C(F)(F)F)s2)cc1Cl,100,i,-5.2,i,i,-6.76,50.7%,i,49.0%,i,i,i,
O=S(=O)(Nc1nc2ccccc2nc1Cl)c1cccc(C(F)(F)F)c1,25,i,-5.2,i,i,i,i,i,21.0%,i,i,i,
Cc1ccc(C2N(c3ccc(Cl)c(Cl)c3)C(=O)C3CCCN32)o1 (configuration not stated),i,i,i,i,i,i,nt,nt,nt,nt,nt,nt,
CC(C)c1ccc(S(=O)(=O)N2CCC(C(=O)NCc3ccco3)CC2)cc1,nt,nt,nt,i,i,i,nt,nt,nt,nt,nt,nt,
O=C(CCCc1ccccc1)Nc1ccnn1C1CCN(Cc2ccc(Cl)cc2)CC1,i,i,i,i,i,i,nt,nt,nt,nt,nt,nt,
C=CCc1ccc(O)c(-c2ccc(O)c(CC=C)c2)c1,100,i,-7.03,i,i,i,61.8%,i,56.0%,i,i,i,
CCN1C(=O)[C@H]2[C@@H](c3ccc(OC)cc3)N[C@]3(CCCN(Cc4ccc(C(F)(F)F)cc4)C3=O)[C@H]2C1=O,nt,nt,nt,i,i,nt,nt,nt,nt,nt,nt,nt,
CC1CCN(C(=O)CSc2ccc(-c3ccc(F)cc3)nn2)CC1,i,i,i,i,i,i,nt,nt,nt,nt,nt,nt,
COc1ccc2nc3cc(Cl)ccc3c(Nc3ccc(O)c(CN4CCN(C)CC4)c3)c2c1,nt,nt,nt,i,i,i,nt,nt,nt,nt,nt,nt,
CCn1c(SCC(=O)NCc2cccs2)nnc1-c1cccs1,i,i,i,i,i,i,nt,nt,nt,nt,nt,nt,
CCN(CC)CCNC(=O)c1ccc(NC(=O)CC(NC(=O)c2ccccc2Cl)c2ccccc2)cc1 (configuration not stated),i,i,i,i,i,i,nt,nt,nt,nt,nt,nt,
COc1ccc(-c2c(C#Cc3ccsc3)c3cc(-c4ccc(C(N)=O)cc4)ccc3n2C)cc1,nt,nt,nt,i,i,i,nt,nt,nt,nt,nt,nt,
CC(C=NNc1ccc([N+](=O)[O-])cn1)=Cc1ccccc1,nt,nt,nt,i,i,i,nt,nt,nt,nt,nt,nt,
O=S(=O)(Nc1nc2ccccc2s1)c1ccc(Cl)s1,100,i,-5.21,i,i,i,55.8%,i,30.5%,i,i,i,
CCCCn1c(CN2CCN(c3cccc(Cl)c3)CC2)nc2c1c(=O)n(C)c(=O)n2C,25,i,-12.8,i,i,i,29.1%,i,i,i,i,i,
CSc1ccccc1C(=O)N1CCC(n2nccc2NC(=O)C(C)(C)C)CC1,i,i,i,i,i,i,nt,nt,nt,nt,nt,nt,
O=C(Nc1ccccc1O)c1ccccc1O,100,i,-8.85,i,i,i,40.4%,i,31.5%,i,i,i,
SMILES,ANO1 block,CHT allo act,CHT block,PKA-R1A act,PKA-R2B act,ANO1 activ,CHT block conf,HEK293 MPD ctr,TMEM16A reconf,HEK293 Ca mobil,YFP-HEK293 quench,ClC-1 rat inh,others
CC(C)c1cc(C(=O)N2CCCC(CCC(=O)N3CCN(c4ccccn4)CC3)C2)no1 (configuration not stated),25,i,-5.95,i,i,i,47.2%,i,i,i,i,i,
Cc1csc2c(N3CCN(C(=S)Nc4ccc(C(F)(F)F)cc4)CC3)ncnc12,100,i,-6.16,i,i,i,54.5%,i,i,i,i,i,
Cc1nc2sc3c(c2c(=O)o1)CC(C)(C)OC3,i,i,i,i,i,i,nt,nt,nt,nt,nt,nt,
O=C(O)C1=CC[C@@H](c2ccc(Cl)cc2)N(S(=O)(=O)c2ccc(Cl)cc2)[C@H]1c1ccc(F)cc1,100,i,-6.35,i,i,i,57.8%,i,i,i,i,i,
S=C(NCc1ccccc1)Nc1ccncc1,i,i,i,i,i,i,nt,nt,nt,nt,nt,nt,
Cc1ccc(-c2csc(NC(=O)c3ccc(Br)cc3)c2C(=O)O)cc1,100,i,-5.32,i,i,i,50.6%,i,28.5%,i,i,i,
CCn1nc(C)cc1-c1nnc(SCC(=O)Nc2ccccc2)n1CCCOC,i,i,i,i,i,i,nt,nt,nt,nt,nt,nt,
